Results from the supplement of paper PMC10646978.
± gives the standard deviation.

Assays:
Details in all cases: modulator concentration 10 µM
[1] = test system: RAW-Dual (murine macrophage reporter line); test: NF-kB reporter (SEAP) activity fold change vs agonist alone; higher = enhanced NF-kB activity
Procedure, shortened: (§1)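 RAW-Dual murine macrophage reporter cells were plated at 50 000 per well in 384-well plates, pin-transferred compound to 10 μM final, and pre-incubated for 1 hour at 37 °C before a PRR agonist was added and the cells incubated overnight. NF-κB activity was read from supernatant SEAP with QUANTI-Blue at 620 nm absorbance, and IRF activity from Lucia luciferase with QUANTI-Luc by luminescence. Each signal was expressed as fold change by dividing by the mean agonist-only control on the same plate. Two replicate plates were averaged, with errors obtained by propagation.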

[2] = test system: RAW-Dual (murine macrophage reporter line); test: IRF reporter (Lucia luciferase) activity fold change vs agonist alone; higher = enhanced IRF activity
Procedure, shortened: as §1

[3] = test system: RAW-Dual (murine macrophage reporter line); test: viability score (confluency relative to resting cells, overnight) (fraction); higher = more viable, active = viable (0.7 or more)
Procedure, shortened: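 Compound was added at a final 10 μM to RAW-Dual macrophages in 384-well plates and left overnight. Confluency was imaged with IncuCyte, and two masks were generated in IncuCyte software over all imaged wells. Each viability score is confluency relative to resting cells, and a compound met the cutoff only when both masks were above 70% of resting cells.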

[4] = agonist: CpG ODN 1826 0.5 ug/mL

| Structure (SMILES) | NF-kB reporter [1, 4] | NF-kB reporter ([1]; agonist: LPS 0.1 ug/mL) | NF-kB reporter ([1]; agonist: MPLA […]) | IRF reporter ([2]; agonist: 3'3'-cGAMP 10 ug/mL) | IRF reporter ([2]; agonist: LPS 0.1 ug/mL) | IRF reporter ([2]; agonist: MPLA […]) | viability score [3] |
| --- | --- | --- | --- | --- | --- | --- | --- |
| Cl.Cl.Fc1ccc(C(c2ccc(F)cc2)N2CCN(C/C=C/c3ccccc3)CC2)cc1 | 1.06 ± 0.087 | 0.97 ± 0.1 | 1.42 ± 0.3 | 1.06 ± 0.068 | 1.11 ± 0.082 | 1.26 ± 0.14 | 0.999 (active) |
| O=C(O)c1ccc(NC(=O)c2cccc(F)c2)cc1 | 1.09 ± 0.091 | 1.01 ± 0.1 | 0.962 ± 0.061 | 0.963 ± 0.035 | 1.08 ± 0.056 | 0.994 ± 0.18 | 0.998 (active) |
| CC(C)C(=O)c1c(C(C)C)nn2ccccc12 | 1.59 ± 0.12 | 1.2 ± 0.086 | 1.21 ± 0.032 | 0.808 ± 0.076 | 0.938 ± 0.031 | 0.926 ± 0.088 | 0.957 (active) |
| CCOC(=O)C1=C(COCCN)NC(C)=C(C(=O)OC)C1c1ccccc1Cl.O=S(=O)(O)c1ccccc1 (configuration not stated) | 0.921 ± 0.14 | 1.33 ± 0.18 | 3.73 ± 0.3 | 0.449 ± 0.058 | 1.55 ± 0.2 | 5.89 ± 1.2 | 0.0981 (inactive) |
| CCCOc1ccc(C2NC(=O)NC(C)=C2C(=O)OC(C)C(C)(C)C)cc1OC (configuration not stated) | 0.557 ± 0.033 | 1.04 ± 0.063 | 0.746 ± 0.052 | 0.478 ± 0.016 | 0.722 ± 0.077 | 0.656 ± 0.061 | 0.96 (active) |
| CC(=O)Nc1cccs1 | 1.09 ± 0.14 | 1.06 ± 0.072 | 0.986 ± 0.035 | 0.944 ± 0.12 | 1.07 ± 0.11 | 1.04 ± 0.078 | 0.998 (active) |
| Cc1cccc(C(=O)N2N=C(C3CCCCC3)CC2(O)C(F)(F)F)c1O (configuration not stated) | 0.735 ± 0.057 | 0.839 ± 0.064 | 0.955 ± 0.089 | 0.939 ± 0.046 | 1.4 ± 0.093 | 1.52 ± 0.14 | 1.01 (active) |
| Cc1ncn(CCNC(=O)Nc2ccc(OC(F)(F)F)cc2)c(=O)c1C | 1.14 ± 0.077 | 1.08 ± 0.088 | 1.01 ± 0.061 | 0.901 ± 0.035 | 1.06 ± 0.05 | 1.11 ± 0.25 | 0.998 (active) |
| CCOC(=O)C1=C(C)NC(C)=C(C(=O)OCC)C1c1cc(Cl)cc(Cl)c1OC | 0.478 ± 0.064 | 0.44 ± 0.037 | 1.05 ± 0.1 | 1.07 ± 0.16 | 0.852 ± 0.039 | 2.23 ± 0.43 | 0.216 (inactive) |
| Cl.NC12CC3CC(CC(C3)C1)C2 | 1.44 ± 0.2 | 1.21 ± 0.38 | 1.04 ± 0.062 | 0.909 ± 0.033 | 1.44 ± 0.24 | 1.12 ± 0.096 | 0.983 (active) |
| Cl.N=c1ccn2c(n1)OC1C(O)C(CO)OC12 (configuration not stated) | 1.41 ± 0.38 | 1.17 ± 0.17 | 1.16 ± 0.073 | 0.696 ± 0.026 | 1.15 ± 0.18 | 0.959 ± 0.091 | 0.733 (active) |
| CC(=O)Nc1ccc(S(=O)(=O)N2CCC(Oc3cc(C)nc(C)n3)C2)cc1 (configuration not stated) | 0.919 ± 0.039 | 0.923 ± 0.098 | 1.04 ± 0.092 | 0.998 ± 0.08 | 0.936 ± 0.12 | 0.983 ± 0.32 | 0.97 (active) |
| O=c1c(O)c(-c2ccc(O)c(O)c2)oc2cc(O)cc(O)c12 | 1.06 ± 0.26 | 1.04 ± 0.093 | 1.47 ± 0.12 | 0.356 ± 0.021 | 1.08 ± 0.23 | 1.12 ± 0.14 | 0.982 (active) |
| O=C(CSC1CCCCC1)Nc1ccc(Br)cc1 | 1 ± 0.33 | 0.949 ± 0.07 | 1.1 ± 0.07 | 0.671 ± 0.022 | 1.06 ± 0.12 | 1.12 ± 0.14 | 0.962 (active) |
| Cc1ccccc1CNC(=O)CN(c1cccc(C(F)(F)F)c1)S(C)(=O)=O | 1.11 ± 0.097 | 1.07 ± 0.11 | 1.03 ± 0.041 | 0.956 ± 0.095 | 1.11 ± 0.13 | 1.03 ± 0.24 | 1 (active) |
| CCc1cccc(C)c1NC(=O)C(C)(C)CC | 0.948 ± 0.18 | 0.846 ± 0.12 | 0.911 ± 0.09 | 1.03 ± 0.041 | 0.988 ± 0.097 | 0.975 ± 0.1 | 0.995 (active) |
| CCOC(=O)C(CCCOc1c(C)cc(Cl)cc1C)C(=O)OCC | 0.961 ± 0.078 | 0.909 ± 0.069 | 1.08 ± 0.086 | 0.985 ± 0.04 | 0.95 ± 0.045 | 1.22 ± 0.17 | 0.997 (active) |
| COc1cc(C2Oc3cc(C4Oc5cc(O)cc(O)c5C(=O)C4O)ccc3OC2CO)ccc1O (configuration not stated) | 1.11 ± 0.083 | 1.07 ± 0.057 | 1.13 ± 0.029 | 0.988 ± 0.082 | 0.93 ± 0.17 | 1 ± 0.17 | 0.981 (active) |
| O=C(NC(=S)Nc1ccc2[nH]c(=O)[nH]c2c1)c1ccc(Cl)cc1 | 0.958 ± 0.082 | 1.13 ± 0.075 | 0.95 ± 0.042 | 0.94 ± 0.17 | 1.03 ± 0.043 | 0.994 ± 0.22 | 1 (active) |
| O=C(Oc1coc(CSc2ncccn2)cc1=O)c1ccc([N+](=O)[O-])cc1 | 0.972 ± 0.16 | 1.15 ± 0.13 | 1.03 ± 0.15 | 0.996 ± 0.03 | 1 ± 0.22 | 1.03 ± 0.1 | 0.986 (active) |
| CC(C)NCC(O)c1ccc(NS(C)(=O)=O)cc1.Cl (configuration not stated) | 0.99 ± 0.098 | 1.02 ± 0.057 | 1 ± 0.043 | 1.01 ± 0.056 | 0.978 ± 0.082 | 0.99 ± 0.09 | 1 (active) |
| COc1ccc(C=NNC(=O)C2COc3cc4ccccc4cc3O2)c(O)c1 (configuration not stated) | 0.993 ± 0.094 | 0.966 ± 0.054 | 0.98 ± 0.079 | 0.956 ± 0.031 | 1.31 ± 0.18 | 1.1 ± 0.15 | 1.01 (active) |
| Cc1cnc2c(c1N1CCC(Cc3ccccc3)CC1)c(=O)n(C)c(=O)n2C | 0.97 ± 0.06 | 1.08 ± 0.084 | 0.996 ± 0.051 | 1.06 ± 0.044 | 1.01 ± 0.088 | 1.07 ± 0.26 | 0.999 (active) |
| O=C(c1ccccc1)c1cc([N+](=O)[O-])ccc1N1CCOCC1 | 2.4 ± 0.19 | 1.15 ± 0.069 | 1.88 ± 0.13 | 0.297 ± 0.03 | 1.65 ± 0.12 | 1.48 ± 0.32 | 0.739 (active) |
| Cl.O[C@@H](CNC[C@H](O)[C@H]1CCc2cc(F)ccc2O1)[C@@H]1CCc2cc(F)ccc2O1 | 0.947 ± 0.09 | 0.759 ± 0.049 | 0.982 ± 0.028 | 0.68 ± 0.087 | 0.642 ± 0.021 | 1.13 ± 0.21 | 0.13 (inactive) |
| COS(=O)(=O)[O-].C[N+]1(C)CCC(=C(c2ccccc2)c2ccccc2)CC1 | 1.35 ± 0.061 | 1.09 ± 0.093 | 1.76 ± 0.32 | 0.849 ± 0.047 | 0.979 ± 0.15 | 0.823 ± 0.18 | 0.958 (active) |
